# Measured values as given in PubChem BioAssay (Tox21).
# Records with an inconclusive call do not appear. Values without a mark were called inactive. Active and inactive are the calls of the source. Calls follow the shape of the dose curve; as a rule, active = well fitted curve in the direction sought with a large enough effect in the signal ratio in the repeat runs (not every such curve was filed as active); inconclusive = weak or mixed curves, or effect the other way; inactive = no such curve, though single readings can be large or run the other way; the % refers to the signal ratio.
# Target: Estrogen receptor (Homo sapiens) (UniProt P03372)
# Test: qHTS assay to identify small molecule antagonists of the estrogen receptor alpha (ER-alpha) signaling pathway (AID 743069)
# Conditions: HEK293 ER-alpha-UAS-bla, beta-lactamase ratio, antagonist mode; series mostly up to 69.4 µM; activity, negative = inhibition: at the top concentration
# Source text: National Center for Advancing Translational Sciences [NCATS]
# NIH Chemical Genomics Center [NCGC]
# U.S. Environmental Protection Agency [EPA]
# National Institutes of Environmental Health Sciences [NIEHS]
# National Toxicology Program [NTP]
# U.S. Food and Drug Administration [FDA]
# Estrogen receptor (ER), a nuclear hormone receptor, plays an important role in development, metabolic homeostasis and reproduction. Two subtypes of ER, ER-alpha and ER-beta have similar expression patterns with some uniqueness in both types. Endocrine disrupting chemicals (EDCs) and their interactions with steroid hormone receptors like ER causes disruption of normal endocrine function. To identify the compounds that inhibit ER signaling, an ER-alpha-UAS-bla GripTiteTM cell line (Invitrogen, Carlsbad, CA, USA) containing a beta-lactamase reporter gene under the control of an Upstream Activator Sequence (UAS) stably integrated into HEK293 cells was used to screen the Tox21 10K compound library.
# Tox21 Assay Protocol Summary:
# ER-alpha-bla cells were cultured in assay medium containing 2% charcoal stripped FBS overnight in the culture flasks before the assay was performed. The cells were dispensed at 5,000 cells/5 uL of assay medium per well into black wall/clear-bottom 1536-well plates using a Multidrop Combi (ThermoFisher Scientific, Waltham, MA) dispenser. After the assay plates were incubated at a 37C and 5% CO2 for 4 hr, 23 nL of compounds dissolved in DMSO, positive controls or DMSO only was transferred to the assay plate by a Pintool station (Kalypsys, San Diego, CA), followed by addition of 1 uL of 17beta-estradiol in assay medium using a Flying Reagent Dispenser (Aurora Discovery, San Diego, CA). The plates were incubated at 37C and 5% CO2 for 18 hr. Then 1 uL of LiveBLAzerTM B/G FRET substrate was added using a Flying Reagent Dispenser, the plates were incubated at room temperature for 2 hours, and fluorescence intensity was measured by an Envision plate reader (PerkinElmer, Shelton, CT).
# % is scaled to controls: 0 for no effect and ±100 for the full control effect.
# Chain of Estrogen receptor (Homo sapiens) (P03372 whole entry, looked up): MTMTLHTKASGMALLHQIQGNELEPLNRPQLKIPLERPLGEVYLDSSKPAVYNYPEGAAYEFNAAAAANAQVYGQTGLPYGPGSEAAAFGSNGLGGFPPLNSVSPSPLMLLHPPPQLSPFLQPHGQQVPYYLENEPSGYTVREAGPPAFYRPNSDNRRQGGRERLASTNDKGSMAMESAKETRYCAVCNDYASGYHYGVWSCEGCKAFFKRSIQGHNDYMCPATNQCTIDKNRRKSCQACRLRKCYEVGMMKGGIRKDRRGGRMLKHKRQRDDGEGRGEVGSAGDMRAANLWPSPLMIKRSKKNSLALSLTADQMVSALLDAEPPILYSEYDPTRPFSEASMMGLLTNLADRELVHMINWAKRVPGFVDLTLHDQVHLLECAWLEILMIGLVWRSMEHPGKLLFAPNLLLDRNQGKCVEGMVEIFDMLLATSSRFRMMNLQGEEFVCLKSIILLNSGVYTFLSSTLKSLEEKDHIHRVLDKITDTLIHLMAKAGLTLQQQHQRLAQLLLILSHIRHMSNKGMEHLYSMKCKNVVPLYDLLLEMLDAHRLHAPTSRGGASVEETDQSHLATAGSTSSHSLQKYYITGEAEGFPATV
Compound,"activity, negative = inhibition",Potency
O=C(O)CCNC(=O)c1ccccc1,-17.5%,–
COc1cccc2sc(N)nc12,16.2% [at 79.1 µM],–
OC[C@@H](O)[C@H](O)[C@@H](O)[C@@H](O)CO,-14.5%,–
Nc1cc(C(=O)O)ccc1Cl,4.71%,–
O=C(Nc1cccc(C2=NCCN2)c1)Nc1cccc(C2=NCCN2)c1,-6.66%,–
CCOC(=O)C(C)(C)C,-5.26% [at 79.1 µM],–
CCC(=O)c1ccc(O)cc1,16.7%,–
CCOC(=O)CC#N,-19%,–
CCCCCCCCCCCCOC(C)=O,-13.3%,–
CO[Si](CCCCl)(OC)OC,-25.9%,–
CCc1nccnc1C,17.7%,–
C=CCOCC(CO)(COCC=C)COCC=C,-18.5%,–
Cc1cccc(C(=O)O)c1[N+](=O)[O-],10.5%,–
CC(C)SCc1ccco1,-7.12% [at 32.6 µM],–
Cc1cc(C)cc([N+](=O)[O-])c1,10.1% [at 79.1 µM],–
NC(=O)NNC(N)=O,8.63%,–
CN=C(NC#N)NCCSCc1csc(N=C(N)N)n1,5.14%,–
C=CC(C)(O)CC/C=C(\C)CC (stereo not given),12.3%,–
Nc1ccnc(=O)[nH]1,1.65%,–
CC(C)(c1ccc(Oc2ccc3c(c2)C(=O)OC3=O)cc1)c1ccc(Oc2ccc3c(c2)C(=O)OC3=O)cc1,-5.3%,–

Compound,"activity, negative = inhibition",Potency
CNC(=O)C(c1ccccc1)c1ccccc1,-35.9%,–
OCCCCCCCl,-4.93% [at 79.1 µM],–
C=CCOc1c(Br)cc(Br)cc1Br,42.3%,–
CCCCCCCCCCCCCC(=O)OC,9.31%,–
CCCCCCCCOC(C)=O,57.2%,–
Cc1cccc(Nc2ccncc2S(=O)(=O)NC(=O)NC(C)C)c1,5.2% [at 32.6 µM],–
CC(C)(C)c1ccc(C=O)cc1,1.39%,–
Nc1cc(Cl)cc(S(=O)(=O)O)c1O,3.13% [at 79.1 µM],–
CC(=O)Nc1ccc(C)cc1,-30.9%,–
C[C@H](CCC(=O)O)[C@H]1CC[C@H]2[C@@H]3[C@H](O)C[C@@H]4C[C@H](O)CC[C@]4(C)[C@H]3C[C@H](O)[C@]12C,–,inactive
NC(=O)C1(N2CCCCC2)CCN(CCCC(=O)c2ccc(F)cc2)CC1,-9.05%,–
CO[Si](CCCS)(OC)OC,-13%,–
OC(CCN1CCCCC1)(c1ccccc1)c1ccccc1,-22.2%,–
CCCOCCOCCOCCO,22.9%,–
Nc1ccc(S(=O)(=O)Nc2ccccn2)cc1,-3.47% [at 32.6 µM],–
CCC(CO)CO,35.6%,–
CC(C)CCC(=O)CCC(C)C,18.9%,–
N#CCCOCCOCCC#N,14.4%,–
C=C[Si](C)(C)O[Si](C)(C)C=C,-8.92%,–
Cc1cc(O)c2c(c1)C(=O)c1cccc(O)c1C2=O,-8.28%,–
